PubChem BioAssay AID1159580 (chemical genetic matrix, 2015)
Several values for one entry are separate records, joined by “and”; a condition that tells them apart may be missing. Equal entries are not always repeated. Hit rate of the full screen: of about 5,500 compounds, about 2,000 (36%) were called active. Another 18% or so got no clear call; they are omitted. No stated cut-off is given here; in the data, active means normalized growth mostly below about 0.91 (no sharp cut-off); inconclusive means no clear call, values can overlap the other calls; inactive means mostly above about 0.92. The list shows a part of the results.

Assay: chemical genetic growth profiling, strain panel (AID 1159580);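 further: tested at 20 µM; growth read once vehicle control cultures reached saturation at 30 °C; 1 = growth at the plate median or of vehicle wells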
Details: growth OD

Measured: normalized growth

CCN(CC)CCNC(=O)c1cc(S(C)(=O)=O)ccc1OC
inactive: S. cerevisiae deletion strains, locus YJR066W, strain TOR1, stronger effect = lower value 0.947 | S. cerevisiae deletion strains, locus YJR075W, strain HOC1, stronger effect = lower value 1.03 and 0.995 | S. cerevisiae deletion strains, locus YKL009W, strain mrt4, stronger effect = lower value 1.02 | S. cerevisiae deletion strains, locus YKL068W, stronger effect = lower value 1.01 | S. cerevisiae deletion strains, locus YKL085W, strain MDH1 (second series), stronger effect = lower value 1.02 | S. cerevisiae deletion strains, locus YKL085W, strain MDH1, stronger effect = lower value 1.02 | S. cerevisiae deletion strains, locus YKL160W, strain elf1, stronger effect = lower value 0.944 | S. cerevisiae deletion strains, locus YKL190W, strain CNB1, stronger effect = lower value 1.01 | S. cerevisiae deletion strains, locus YKR001C, strain vps1, stronger effect = lower value 1.01 | S. cerevisiae deletion strains, locus YKR026C, strain gcn3, stronger effect = lower value 0.979 | S. cerevisiae deletion strains, locus YKR091W, strain srl3, stronger effect = lower value 0.962 | S. cerevisiae deletion strains, locus YLL001W, strain dnm1, stronger effect = lower value 0.94 | S. cerevisiae deletion strains, locus YLL026W, stronger effect = lower value 0.975 | S. cerevisiae deletion strains, locus YLL041C, strain sdh2, stronger effect = lower value 0.972 | S. cerevisiae deletion strains, locus YLR027C, strain aat2, stronger effect = lower value 0.963 | S. cerevisiae deletion strains, locus YLR039C, strain RIC1, stronger effect = lower value 1.03 | S. cerevisiae deletion strains, locus YLR058C, strain SHM2, stronger effect = lower value 1.01 | S. cerevisiae deletion strains, locus YLR102C, strain apc9, stronger effect = lower value 1.01 | S. cerevisiae deletion strains, locus YLR113W, strain HOG1, stronger effect = lower value 0.984 | S. cerevisiae deletion strains, locus YLR221C, strain rsa3, stronger effect = lower value 0.948 | S. cerevisiae deletion strains, locus YLR258W, strain gsy2, stronger effect = lower value 0.981 | S. cerevisiae deletion strains, locus YLR262C, strain YPT6 (second series), stronger effect = lower value 0.976 | S. cerevisiae deletion strains, locus YLR262C, strain YPT6, stronger effect = lower value 1.06 | S. cerevisiae deletion strains, locus YLR268W, strain sec22, stronger effect = lower value 1.02 | S. cerevisiae deletion strains, locus YLR320W, strain mms22, stronger effect = lower value 0.941 | S. cerevisiae deletion strains, locus YLR330W, strain CHS5, stronger effect = lower value 1.01 | S. cerevisiae deletion strains, locus YLR342W, strain FKS1 (second series), stronger effect = lower value 1.02 | S. cerevisiae deletion strains, locus YLR342W, strain FKS1, stronger effect = lower value 0.963 | S. cerevisiae deletion strains, locus YLR357W, strain rsc2, stronger effect = lower value 0.927 | S. cerevisiae deletion strains, locus YLR370C, strain arc18, stronger effect = lower value 0.969 | S. cerevisiae deletion strains, locus YLR371W, strain rom2, stronger effect = lower value 1.01 | S. cerevisiae deletion strains, locus YLR384C, strain iki3, stronger effect = lower value 0.971 | S. cerevisiae deletion strains, locus YLR418C, strain cdc73, stronger effect = lower value 1.04 | S. cerevisiae deletion strains, locus YML016C, strain PPZ1, stronger effect = lower value 1.01 | S. cerevisiae deletion strains, locus YML032C, strain rad52, stronger effect = lower value 1.01 | S. cerevisiae deletion strains, locus YML120C, strain ndi1, stronger effect = lower value 0.944 | S. cerevisiae deletion strains, locus YML124C, strain tub3, stronger effect = lower value 1.01 | S. cerevisiae deletion strains, locus YMR058W, strain fet3, stronger effect = lower value 0.969 | S. cerevisiae deletion strains, locus YMR078C, strain ctf18, stronger effect = lower value 1.01 | S. cerevisiae deletion strains, locus YMR125W, strain sto1, stronger effect = lower value 0.963 | S. cerevisiae deletion strains, locus YMR129W, stronger effect = lower value 0.974 | S. cerevisiae deletion strains, locus YMR205C, strain PFK2, stronger effect = lower value 0.941 | S. cerevisiae deletion strains, locus YMR223W, strain ubp8, stronger effect = lower value 1.03 | S. cerevisiae deletion strains, locus YMR231W, strain pep5, stronger effect = lower value 0.973 | S. cerevisiae deletion strains, locus YMR263W, strain SAP30, stronger effect = lower value 1 | S. cerevisiae deletion strains, locus YMR307W, strain GAS1, stronger effect = lower value 1.06 and 0.987 | S. cerevisiae deletion strains, locus YNL067W, strain RPL9B, stronger effect = lower value 1 | S. cerevisiae deletion strains, locus YNL071W, strain lat1, stronger effect = lower value 0.975 | S. cerevisiae deletion strains, locus YNL128W, strain TEP1, stronger effect = lower value 1.02 | S. cerevisiae deletion strains, locus YNL153C, strain GIM3, stronger effect = lower value 1.02 | S. cerevisiae deletion strains, locus YNL175C, strain NOP13, stronger effect = lower value 1.01 | S. cerevisiae deletion strains, locus YNL183C, strain NPR1, stronger effect = lower value 0.921 | S. cerevisiae deletion strains, locus YNL197C, strain WHI3, stronger effect = lower value 1.03 | S. cerevisiae deletion strains, locus YNL209W, strain ssb2, stronger effect = lower value 0.972 | S. cerevisiae deletion strains, locus YNL224C, strain SQS1, stronger effect = lower value 1 | S. cerevisiae deletion strains, locus YNL233W, strain BNI4, stronger effect = lower value 1 | S. cerevisiae deletion strains, locus YNL248C, strain rpa49, stronger effect = lower value 0.971 | S. cerevisiae deletion strains, locus YNL250W, strain rad50, stronger effect = lower value 1.04 | S. cerevisiae deletion strains, locus YNL271C, strain bni1, stronger effect = lower value 1 | S. cerevisiae deletion strains, locus YNL298W, strain CLA4, stronger effect = lower value 1.01 | S. cerevisiae deletion strains, locus YNL307C, strain MCK1, stronger effect = lower value 1.02 | S. cerevisiae deletion strains, locus YNL322C, strain KRE1 (second series), stronger effect = lower value 0.956 | S. cerevisiae deletion strains, locus YNL322C, strain KRE1, stronger effect = lower value 0.961 | S. cerevisiae deletion strains, locus YNR049C, strain mso1, stronger effect = lower value 0.96 | S. cerevisiae deletion strains, locus YNR052C, strain pop2, stronger effect = lower value 1.01 | S. cerevisiae deletion strains, locus YOL006C, strain TOP1, stronger effect = lower value 1.01 | S. cerevisiae deletion strains, locus YOL012C, strain htz1 0.994 | S. cerevisiae deletion strains, locus YOL147C, strain pex11, stronger effect = lower value 1.01 | S. cerevisiae deletion strains, locus YOR001W, strain rrp6, stronger effect = lower value 0.968 | S. cerevisiae deletion strains, locus YOR061W, strain CKA2, stronger effect = lower value 1.01 | S. cerevisiae deletion strains, locus YOR069W, strain VPS5, stronger effect = lower value 1.01 | S. cerevisiae deletion strains, locus YOR070C, strain gyp1, stronger effect = lower value 0.98 | S. cerevisiae deletion strains, locus YOR080W, strain dia2, stronger effect = lower value 0.959 | S. cerevisiae deletion strains, locus YOR083W, strain WHI5 (second series), stronger effect = lower value 1 | S. cerevisiae deletion strains, locus YOR083W, strain WHI5, stronger effect = lower value 0.94 | S. cerevisiae deletion strains, locus YOR106W, strain vam3, stronger effect = lower value 0.939 | S. cerevisiae deletion strains, locus YOR136W, strain idh2, stronger effect = lower value 1.01 | S. cerevisiae deletion strains, locus YOR144C, strain elg1, stronger effect = lower value 1.01 | S. cerevisiae deletion strains, locus YOR184W, strain ser1, stronger effect = lower value 1.01 | S. cerevisiae deletion strains, locus YOR231W, strain MKK1, stronger effect = lower value 0.978 | S. cerevisiae deletion strains, locus YOR265W, strain rbl2, stronger effect = lower value 0.979 | S. cerevisiae deletion strains, locus YOR270C, strain vph1, stronger effect = lower value 0.933 | S. cerevisiae deletion strains, locus YOR290C, strain snf2, stronger effect = lower value 0.928 | S. cerevisiae deletion strains, locus YOR316C, strain cot1, stronger effect = lower value 1.01 | S. cerevisiae deletion strains, locus YPL051W, strain arl3, stronger effect = lower value 1 | S. cerevisiae deletion strains, locus YPL055C, strain LGE1, stronger effect = lower value 0.983 and 0.98 | S. cerevisiae deletion strains, locus YPL078C, strain atp4, stronger effect = lower value 0.962 | S. cerevisiae deletion strains, locus YPL106C, strain sse1, stronger effect = lower value 0.931 | S. cerevisiae deletion strains, locus YPL240C, strain hsp82, stronger effect = lower value 0.988 | S. cerevisiae deletion strains, locus YPL256C, strain CLN2, stronger effect = lower value 0.981 | S. cerevisiae deletion strains, locus YPR119W, strain clb2, stronger effect = lower value 1 | S. cerevisiae deletion strains, locus YPR141C, strain kar3, stronger effect = lower value 1.01 | S. cerevisiae deletion strains, locus YPR163C, strain tif3, stronger effect = lower value 1.01 | S. cerevisiae deletion strains, locus YPR167C, strain met16, stronger effect = lower value 1.01 | S. cerevisiae deletion strains, strain wtn01, stronger effect = lower value 1.01 | S. cerevisiae strains, strain wild type, stronger effect = lower value 1.01
